hNpr1 antagonist = human Npr1 receptor antagonism; P16066; HEK293 hNpr1 GloSensor cGMP, ANP-stimulated luminescence; Potency, µM (doses to about 46.3 µM), for the others: at the top dose activity change, negative = inhibition, most hits filed as inhibitors; hit rate 1.6% among 76,000; AID 1347048; calls by dose curve; further: on the % scale 0 is the no-effect control and ±100 the full control effect; nearly all actives have a fitted effect of over 60% in size
Target sequence (P16066 whole entry, looked up): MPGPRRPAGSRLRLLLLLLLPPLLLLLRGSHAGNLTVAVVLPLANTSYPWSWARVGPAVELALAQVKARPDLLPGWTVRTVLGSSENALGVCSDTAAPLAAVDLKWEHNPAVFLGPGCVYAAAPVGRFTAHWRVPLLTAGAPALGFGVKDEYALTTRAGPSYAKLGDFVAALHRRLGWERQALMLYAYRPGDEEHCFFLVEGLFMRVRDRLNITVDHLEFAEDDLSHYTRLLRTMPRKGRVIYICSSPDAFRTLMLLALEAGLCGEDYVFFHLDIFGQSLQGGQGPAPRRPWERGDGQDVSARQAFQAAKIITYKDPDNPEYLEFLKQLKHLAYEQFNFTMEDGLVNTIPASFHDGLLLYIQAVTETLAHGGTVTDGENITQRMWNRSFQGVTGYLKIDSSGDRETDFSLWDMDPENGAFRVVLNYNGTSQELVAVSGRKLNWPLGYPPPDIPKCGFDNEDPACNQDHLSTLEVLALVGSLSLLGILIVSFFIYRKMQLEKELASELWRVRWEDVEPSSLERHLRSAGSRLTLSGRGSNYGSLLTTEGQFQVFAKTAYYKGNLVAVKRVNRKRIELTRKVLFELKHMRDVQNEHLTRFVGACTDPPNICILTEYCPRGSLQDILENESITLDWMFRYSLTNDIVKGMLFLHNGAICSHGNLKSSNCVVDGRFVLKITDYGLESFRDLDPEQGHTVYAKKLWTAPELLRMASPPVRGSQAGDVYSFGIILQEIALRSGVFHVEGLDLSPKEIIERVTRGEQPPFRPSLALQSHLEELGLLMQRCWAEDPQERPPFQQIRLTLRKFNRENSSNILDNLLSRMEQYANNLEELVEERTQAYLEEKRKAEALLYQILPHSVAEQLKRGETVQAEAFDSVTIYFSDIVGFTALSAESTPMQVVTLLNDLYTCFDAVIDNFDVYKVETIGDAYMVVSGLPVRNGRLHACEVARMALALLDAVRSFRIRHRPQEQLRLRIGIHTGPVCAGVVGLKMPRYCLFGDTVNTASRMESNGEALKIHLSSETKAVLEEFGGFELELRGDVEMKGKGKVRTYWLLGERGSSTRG
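HEK293 cells stably expressing human Npr1 and cGMP GloSensor pGS-40F, loaded 2 h with 2% GloSensor reagent, given compound 30 min at room temperature. Luminescence read before and 20 min after 0.1 nM hNppA.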
Luciferase inh = blocks purified firefly luciferase enzyme activity. purified P. pyralis luciferase, luminescence, biochemical. Potency, µM (highest dose often 115 µM), most hits filed as inhibitors. hit rate 2.5% among 76,000. AID 1347043; further: on the % scale 0 is the no-effect control and ±100 the full control effect; nearly all actives have a fitted effect of over 65% in size
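Inhibitors were tested against purified firefly luciferase in a biochemical, low-substrate format (both substrates at 10uM) and luminescence measured with a CCD imager.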
HEK293 tox = kills HEK 293 cells; HEK 293 viability, ATP luminescence (CellTiter-Glo), 48-72 h; Potency, µM (titrated, usually from 115 µM), for inactives: at the highest dose activity change, negative = cytotoxicity, usual class: inhibitors; hit rate 6.6% among 94,000; further: on the % scale 0 is the no-effect control and ±100 the full control effect; nearly all actives have a fitted effect of over 60% in size
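ATP-coupled CellTiter-Glo luminescence served as viability read-out, recorded 10 min after reagent addition at room temperature. HEK 293 cells, 250 cells/well, had been incubated with pintool-transferred compound for 48 or 72 hr at 37 degree Celsius.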
GPT2 inhibitor = inhibitors of human GPT2 alanine aminotransferase. Recombinant GPT2, coupled pyruvate oxidase/HRP Amplex Red fluorescence. Q8TD30. hit rate 0.25% among 100,000. AID 1671188. Potency, µM (titrated, usually from 57.7 µM), for inactives: at the highest dose activity change, negative = inhibition, hits mostly inhibitors; further: on the % scale 0 is the no-effect control and ±100 the full control effect; nearly all actives have a fitted effect of over 60% in size
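Fluorescence read-out: pyruvate from GPT2 turnover coupled to pyruvate oxidase, HRP and Amplex Red (0.2mM ThPP, 0.2U/mL PO and HRP, 50uM Amplex final). Substrates 250uM a-KG, 2mM L-alanine; enzyme 10ng/uL; 30 min RT.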
3T3 cytotox = kills NIH 3T3 cells | Potency, µM (doses to about 96.7 µM), for the others: top-dose activity change, negative = cytotoxicity, usual class: inhibitors | AID 1345082 | NIH 3T3 viability, CellTiter-Glo ATP luminescence, 48-72 h | hit rate 4.3% among 94,000; further: on the % scale 0 is the no-effect control and ±100 the full control effect; nearly all actives have a fitted effect of over 55% in size
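ATP-dependent luminescence (CellTiter-Glo) served as the viability signal for NIH 3T3 cells treated with compound for 48 or 72 hr at 37 °C.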
Npr1 antag conf = confirmation of human Npr1 natriuretic peptide receptor antagonists; HEK293 hNpr1 cGMP GloSensor luminescence, ANP-stimulated; shares compounds with hNpr1 antagonist; Potency, µM (doses to about 57.6 µM), without a hit: at the top dose activity change, negative = inhibition, most hits filed as inhibitors; hit rate 76% among 1,400; calls by dose curve; further: nearly all actives have a fitted effect of over 70% in size
NPR2 antag = selectivity test of Npr1 antagonists against human Npr2; shares compounds with hNpr1 antagonist; HEK293 hNpr2 GloSensor cGMP luminescence, CNP-stimulated; Potency, µM (top dose mostly 57.6 µM), without a hit: at the highest dose activity change, negative = inhibition, usual class: inhibitors; hit rate 67% among 1,400; calls by dose curve; further: nearly all actives have a fitted effect of over 70% in size
FLuc inh counter = inhibits firefly luciferase, false Npr1 antagonist flag; shares compounds with hNpr1 antagonist; purified FLuc enzyme, luminescence, Km substrate; Potency, µM (top dose mostly 57.6 µM), without a hit: top-dose activity change, negative = inhibition, hits mostly inhibitors; hit rate 0.7% among 1,400; further: 0% is about no effect
GloSensor cGMP = reduces cGMP signal in GloSensor control cells | shares compounds with hNpr1 antagonist | HEK293 GloSensor cGMP, SNP-stimulated, luminescence | Potency, µM (doses to about 57.6 µM), for inactives: top-dose activity change, negative = inhibition, most hits filed as inhibitors | hit rate 69% among 1,400 | AID 1347051; calls by dose curve; further: on the % scale 0 is the no-effect control and ±100 the full control effect; nearly all actives have a fitted effect of over 70% in size
Numbers without * were called inactive; [ ] = dose if it differs, or a comment. In the library only some 10% were active in any assay of this set; here they are far more common. Unless noted, the call rests on the fitted dose curve; in most records, active means well fitted curve in the direction sought with a large enough effect; inconclusive means small, poorly fitted or top-dose-only effect, or another doubt; inactive means no such curve, though single readings can be large; an effect the other way counts as inactive or inconclusive. Potency means the concentration at half of the fitted maximal effect.

`CC1=NS(=O)(=O)N(C)C=C1C(=O)OCc1nc(-c2ccsc2)no1` gave hNpr1 antagonist inconclusive, Luciferase inh inactive, HEK293 tox -11%, GPT2 inhibitor inactive and 3T3 cytotox -13%.
Screening COCC(=O)N[C@@H]1CN(C(=O)COc2ccccc2)CC[C@@H]1c1nc(C)no1 returned HEK293 tox -6%, GPT2 inhibitor -1% and 3T3 cytotox inactive.
Screening COc1ccc(C(=O)N2CCN(c3cc(-c4ccc(Cl)cc4)[nH]n3)CC2)cc1F returned hNpr1 antagonist 11µM*, Luciferase inh inactive, HEK293 tox inconclusive, GPT2 inhibitor inactive, 3T3 cytotox inconclusive, Npr1 antag conf 14µM*, NPR2 antag 19µM*, FLuc inh counter 0% and GloSensor cGMP 11µM*.
`C(=C\c1ccccc1)/CN1CCN(Cc2nc(COc3ccccc3)no2)CC1` gave hNpr1 antagonist -25%, Luciferase inh inactive, HEK293 tox inconclusive, GPT2 inhibitor inactive, 3T3 cytotox inconclusive, Npr1 antag conf inconclusive, NPR2 antag -22%, FLuc inh counter 2% and GloSensor cGMP inconclusive.
Screening O=C(c1ccc(F)cc1)N1CCCC(n2cc(-c3nc(-c4ccccc4)no3)nn2)C1 (centres undefined) returned hNpr1 antagonist inconclusive, Luciferase inh inconclusive, HEK293 tox inconclusive, GPT2 inhibitor 2%, 3T3 cytotox inconclusive, Npr1 antag conf 24µM*, NPR2 antag 24µM*, FLuc inh counter inconclusive and GloSensor cGMP 24µM*.
`O=C(c1cnccn1)N1CCN(c2cc(-c3ccccc3)[nH]n2)CC1` gave hNpr1 antagonist 5%, Luciferase inh inactive, HEK293 tox -8%, GPT2 inhibitor 2% and 3T3 cytotox -8%.
Screening C[C@@H]1CC[C@]2(C(=O)O[C@@H]3O[C@H](CO[C@@H]4O[C@H](CO)[C@@H](O[C@@H]5O[C@@H](C)[C@H](O)[C@@H](O)[C@H]5O)[C@H](O)[C@H]4O)[C@@H](O)[C@H](O)[C@H]3O)CC[C@]3(C)C(=CCC4[C@@]5(C)C[C@@H](O)[C@H](O)[C@@](C)(CO)C5CC[C@]43C)C2[C@H]1C (some centres undefined) returned GPT2 inhibitor 5%[17.1 µM].
`CCn1c(C2CCCN(C(C)=O)C2)nn(C)c1=O` (centres undefined) gave hNpr1 antagonist -1%, Luciferase inh inactive, HEK293 tox 12%, GPT2 inhibitor inactive and 3T3 cytotox inactive.
For COc1cccc(CN2CCN(c3nc4c(s3)c(C)nn4C)CC2=O)c1 the results were hNpr1 antagonist inconclusive, Luciferase inh inactive, HEK293 tox inconclusive, GPT2 inhibitor 1%, 3T3 cytotox inconclusive, Npr1 antag conf inconclusive, NPR2 antag inconclusive, FLuc inh counter 1% and GloSensor cGMP inconclusive.
CC(C)(C)C(=O)N1CCc2nc(-c3ccccc3)nc(-c3ccc(Cl)cc3)c2C1 was read as hNpr1 antagonist 0%, Luciferase inh inactive, HEK293 tox inconclusive, GPT2 inhibitor inactive and 3T3 cytotox -13%.
`COc1ccc(F)cc1-c1cccc(C(=O)NCCNC(=O)c2ccccc2)c1` gave HEK293 tox inconclusive, GPT2 inhibitor inactive and 3T3 cytotox inconclusive.
`COCC1CN(C2CCC2)CC12CCN(C(=O)NCCc1ccccc1)CC2` (centres undefined) gave hNpr1 antagonist -23%, Luciferase inh inactive, HEK293 tox inconclusive, GPT2 inhibitor inactive, 3T3 cytotox inconclusive, Npr1 antag conf -13%, NPR2 antag -15%, FLuc inh counter 4% and GloSensor cGMP -11%.
For COc1ccc(NC(=O)c2ccc(-c3nnc4ccc(NC(=O)C5CCC5)cn34)cc2)cc1 the results were hNpr1 antagonist -30%, Luciferase inh inactive, HEK293 tox inconclusive, GPT2 inhibitor inactive, 3T3 cytotox -4%, Npr1 antag conf inconclusive, NPR2 antag -29%, FLuc inh counter -19% and GloSensor cGMP -23%.
For CC1=C[C@@H](CNS(C)(=O)=O)[C@H](C(C)C)C[C@H]1Cc1nnc(-c2ccccc2F)o1 the results were hNpr1 antagonist 0%[70.6 µM], Luciferase inh inactive, HEK293 tox inconclusive, GPT2 inhibitor 1%[88.5 µM] and 3T3 cytotox inconclusive.
For O=C(NCc1ccccc1)c1csc(N2CCN(c3ccc(Cl)cc3)CC2)n1 the results were hNpr1 antagonist 11µM*, Luciferase inh inactive, HEK293 tox inconclusive, GPT2 inhibitor inactive, 3T3 cytotox -12%, Npr1 antag conf 22µM*, NPR2 antag 22µM*, FLuc inh counter 0% and GloSensor cGMP 22µM*.
For CC1(C)[C@H](Cc2cc(-c3ccc(F)cc3)on2)C[C@@H]1NS(C)(=O)=O the results were hNpr1 antagonist inconclusive, Luciferase inh inconclusive, HEK293 tox 71µM*, GPT2 inhibitor 1%[88.5 µM], 3T3 cytotox inconclusive, Npr1 antag conf 40µM*, NPR2 antag 40µM*, FLuc inh counter -11%[86.2 µM] and GloSensor cGMP 35µM*.
COc1ccc(C2Cn3nnc(C(=O)N4CCN(C(=O)c5sccc5C)CC4)c3CO2)cc1 (centres undefined) was read as hNpr1 antagonist inconclusive, Luciferase inh inactive, HEK293 tox inconclusive, GPT2 inhibitor inactive, 3T3 cytotox -8%, Npr1 antag conf 22µM*, NPR2 antag 27µM*, FLuc inh counter 1% and GloSensor cGMP 22µM*.
Screening COc1ccc(-c2cc(C[C@@H]3CC[C@H](O)[C@@H](CNCc4cccc(OC)c4)O3)no2)cc1 returned hNpr1 antagonist inconclusive, Luciferase inh inconclusive, HEK293 tox inconclusive, GPT2 inhibitor -2% and 3T3 cytotox inconclusive.
Screening O=C(CCC1CCCC1)N1CCC2(CC1)CC(N(C(=O)c1ccccc1)C1CC1)CCO2 (centres undefined) returned hNpr1 antagonist inconclusive, Luciferase inh inactive, HEK293 tox inconclusive, GPT2 inhibitor inactive, 3T3 cytotox inconclusive, Npr1 antag conf inconclusive, NPR2 antag -27%, FLuc inh counter 0% and GloSensor cGMP inconclusive.
For CCN(CC)C(=O)[C@@H]1CCC[C@@H](NCc2ccc(F)cc2)CN(C)C(=O)C1 the results were hNpr1 antagonist 2%[70.6 µM], Luciferase inh inactive, HEK293 tox 3%[172 µM], GPT2 inhibitor inactive and 3T3 cytotox 2%[138 µM].

Screening data deposited in PubChem BioAssay by National Center for Advancing Translational Sciences (NCATS).
